Experimental data taken from PubChem BioAssay (EPA / NIEHS).
Where “and” joins values, the source holds several entries; their conditions need not be identical. Identical values can stand only once. Inconclusive results are not listed. Where a structure was tested more than once in an assay, its records may differ in their call. Calls of active or inactive are those of the source. How the source made its calls, unless noted: active means hit-call score of the fitted dose curve at least 0.9, where 1 is the maximum; inconclusive means response in the unintended direction; inactive means score below 0.9.

Assays:
[1] = CEETOX_H295R_MTT_cell_viability: Viability Assessment in the CeeTox HT-H295R MTT Assay (AID 2283718; active means hit-call score of the fitted dose curve at least 0.9, where 1 is the maximum; inactive means score below 0.9)
Procedure, shortened: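 MTT reduction (0.5 mg/ml, 4 h at 37 C; absorbance at 570 and 650 nm) gave viability as background-corrected percent change versus controls. H295R cells had 48 h forskolin (10 uM) prestimulation, then 48 h chemical exposure at 0.1% DMSO.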

[2] = Tanguay_ZF_120hpf_ActivityScore_legacy: (Legacy) Oregon State University Tanguay Lab 120 Hour Post-fertilization zebrafish Assay Score for Activity (AID 2283742);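 on AC50: dechorionated Tropical 5D wild-type zebrafish embryos held singly per well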
Procedure, shortened: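 Binary scoring of mortality and morphology by brightfield at 24 and 120 hpf, summarised into one activity score from 18 components relative to DMSO. Wild-type Tropical 5D zebrafish, chorion removed at 4 hpf, static exposure 6–120 hpf, 28 °C.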

[3] = ACEA_AR_antagonist_AUC_viability: ACEA Biosciences xCELLigence Real-Time Cell Analysis on Androgen Receptor Antagonism for Viability (AID 2283776);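 further: 22Rv1 human prostate cancer cells growing on impedance electrode plates; area under impedance growth curve at 80 h after dosing as viability; hits lower the growth signal relative to DMSO meaning cytotoxicity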
Procedure, shortened: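 22Rv1 prostate cells, continuous dosing up to 100 uM final (0.5% DMSO max), duplicate plates. Growth measured by impedance; AUC at 80 h, loss of signal vs DMSO.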

[4] = test system: chicken Androgen Receptor (AR), gene 422165; experiment: ATG_chAR_XSP1: Attagene TRANS-FACTORIAL Multi-Species (XSP1) HepG2 Assay for chicken Androgen Receptor (AR) (AID 2283768)
Procedure, shortened: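 Reporter mRNA read by RT-PCR with fluorescent labelling and capillary electrophoresis 24 h after chemical dosing of transiently transfected HepG2 cells. Chicken AR-Gal4 chimera, partially stimulated with 3 nM 6-alpha-fluorotestosterone; activity fitted upward relative to DMSO.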

[5] = test system: frog Androgen Receptor (AR), gene 399456; experiment: ATG_frAR_XSP1: Attagene TRANS-FACTORIAL Multi-Species (XSP1) HepG2 Assay for frog Androgen Receptor (AR) (AID 2283770)
Procedure: ATG_XSP1_multi-species_TRANS is a cell-based, multiplexed assay created by modifying the existing Attagene TRANS-FACTORIAL system to include a panel of nuclear receptors from some or all the following species: human (Homo sapiens), mouse (Mus musculus), frog (Xenopus laevis), zebrafish (Danio rerio), chicken (Gallus gallus), and turtle (Chrysemys picta). The ECOTOX-FACTORIAL format uses HepG2, a human liver cell line, with measurements taken at 24 hours after chemical dosing in a 24-well plate. Xsp1 included 3 nM 6-alpha-fluorotestosterone to partially stimulate the androgen receptor.ATG_frAR_XSP1 is one of 29 assay components measured or calculated from the ATG_XSP1_multi-species_TRANS assay. It is designed to make measurements of mRNA induction, a form of inducible reporter, as detected with fluorescence intensity signals by Reverse transcription polymerase chain reaction (RT-PCR) and Capillary electrophoresis technology.The assay endpoint ATG_frAR_XSP1 was analyzed in the positive analysis fitting direction relative to DMSO as the negative control and baseline of activity. […] Furthermore, this assay endpoint can be referred to as a primary readout, because this assay has produced multiple assay endpoints where this one serves a reporter gene function. […]

[6] = test system: zebrafish Androgen Receptor (AR), gene 100005148; experiment: ATG_zfAR_XSP1: Attagene TRANS-FACTORIAL Multi-Species (XSP1) HepG2 Assay for zebrafish Androgen Receptor (AR) (AID 2283771)
Procedure, shortened: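 Gain-of-signal versus DMSO was measured as reporter transcripts quantified by RT-PCR, fluorescent labelling and capillary electrophoresis after 24 h chemical exposure. The cells were HepG2 expressing a chimeric zebrafish AR-GAL4, co-stimulated with 3 nM 6-alpha-fluorotestosterone.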

[7] = target: zebrafish Estrogen Receptor (ESR1), esr1 (gene 259252) (UniProt P57717); experiment: ATG_zfER1_XSP1: Attagene TRANS-FACTORIAL Multi-Species (XSP1) HepG2 Assay for zebrafish Estrogen Receptor (ESR1) (AID 2283772)
Procedure, shortened: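 Transfect HepG2 with GAL4-UAS multi-reporter constructs; treat 24 h (medium carries 3 nM 6-alpha-fluorotestosterone); extract RNA, reverse-transcribe, PCR-amplify, FAM-label, digest with HpaI; resolve by capillary electrophoresis and compare against DMSO baseline.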

[8] = test system: zebrafish Estrogen Receptor (ESR2B), gene 317733; experiment: ATG_zfER2b_XSP1: Attagene TRANS-FACTORIAL Multi-Species (XSP1) HepG2 Assay for zebrafish Estrogen Receptor (ESR2B) (AID 2283773)
Procedure, shortened: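 Medium contained 3 nM 6-alpha-fluorotestosterone. Reporter mRNA induction by exogenous zebrafish ER2b-Gal4 chimera was read 24 h post-dose in transiently transfected HepG2 cells, using RT-PCR, fluorescent labelling, HpaI digestion and capillary electrophoresis.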

[9] = test system: frog Estrogen Receptor (ESR2), gene 100174814; experiment: ATG_frER2_XSP1: Attagene TRANS-FACTORIAL Multi-Species (XSP1) HepG2 Assay for frog Estrogen Receptor (ESR2) (AID 2283774)
Procedure, shortened: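 Reporter mRNA from a multiplexed TRANS system, measured by RT-PCR with fluorescent labelling and capillary electrophoresis, 24 hours after chemical exposure. Human HepG2 liver cells carried exogenous frog ER-Gal4 chimera; medium included 3 nM 6-alpha-fluorotestosterone; increases versus DMSO analysed.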

[10] = test system: frog Estrogen Receptor (ESR1), gene 398734; experiment: ATG_frER1_XSP1: Attagene TRANS-FACTORIAL Multi-Species (XSP1) HepG2 Assay for frog Estrogen Receptor (ESR1) (AID 2283777)
Procedure, shortened: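 HepG2 cells transiently transfected with GAL4-UAS reporter units and frog ER–Gal4 chimera were dosed for 24 h with 3 nM 6-alpha-fluorotestosterone present. Reporter mRNA was measured by RT-PCR and capillary electrophoresis; gain of signal fitted versus DMSO.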

[11] = test system: zebrafish Estrogen Receptor (ESR2A), gene 317734; experiment: ATG_zfER2a_XSP1: Attagene TRANS-FACTORIAL Multi-Species (XSP1) HepG2 Assay for zebrafish Estrogen Receptor (ESR2A) (AID 2283778)
Procedure, shortened: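 Reporter transcripts were quantified by RT-PCR, 6-FAM labelling, HpaI digestion and capillary electrophoresis after 24 h dosing. The cells were HepG2 transiently carrying a zebrafish ER2a–Gal4 construct plus multiplexed UAS reporters; medium contained 3 nM 6-alpha-fluorotestosterone.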

[12] = target: chicken Estrogen Receptor (ESR1), ESR1 (gene 396099) (UniProt P06212); experiment: ATG_chERa_XSP1: Attagene TRANS-FACTORIAL Multi-Species (XSP1) HepG2 Assay for chicken Estrogen Receptor (ESR1) (AID 2283779)
Procedure, shortened: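 Trans-activation of an exogenous chicken ERα–Gal4 chimera read as reporter transcript (RT-PCR, fluorescent labeling, capillary electrophoresis) after 24 h compound exposure of transfected HepG2; medium held 3 nM 6-alpha-fluorotestosterone. Positive-direction fit against DMSO.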

[13] = target: Estrogen receptor (Homo sapiens) (UniProt P03372); experiment: ATG_hERa_XSP1: Attagene TRANS-FACTORIAL Multi-Species (XSP1) HepG2 Assay for human Estrogen Receptor (ESR1) (AID 2283780)
Procedure, shortened: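 Reporter transcripts from multiplexed GAL4-UAS units driven by NR-Gal4 chimeras in transiently transfected HepG2 were measured by RT-PCR with capillary electrophoresis 24 h post-dose, with 3 nM 6-alpha-fluorotestosterone present; gain-of-signal relative to DMSO.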

[14] = target: Luciferin 4-monooxygenase (Photinus pyralis) (UniProt P08659); experiment: CCTE_Simmons_QuantiLum_inhib_2: CCTE's Firefly Luciferase Inhibition Assay, Simmons Lab (AID 2283767)
Procedure, shortened: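 Eight-point titrations of each chemical, 5 nM–87.5 uM final in 0.5% DMSO, were run in three biological replicates against recombinant luciferase for 30 min at 37C. Bioluminescence signal loss, read on reagent injection, gave the inhibition endpoint.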

[15] = ACEA_AR_agonist_AUC_viability: ACEA Biosciences xCELLigence Real-Time Cell Analysis on Androgen Receptor Agonism for Viability (AID 2283775)
Procedure, shortened: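 Viability endpoint from xCELLigence impedance in 22Rv1 prostate cells at 80 h. Eight-point series, 100 uM maximum final.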

Measured: AC50

chicken Estrogen Receptor (ESR1), ESR1 (gene 396099), sequence (P06212 whole entry, looked up, the tested form may be a part): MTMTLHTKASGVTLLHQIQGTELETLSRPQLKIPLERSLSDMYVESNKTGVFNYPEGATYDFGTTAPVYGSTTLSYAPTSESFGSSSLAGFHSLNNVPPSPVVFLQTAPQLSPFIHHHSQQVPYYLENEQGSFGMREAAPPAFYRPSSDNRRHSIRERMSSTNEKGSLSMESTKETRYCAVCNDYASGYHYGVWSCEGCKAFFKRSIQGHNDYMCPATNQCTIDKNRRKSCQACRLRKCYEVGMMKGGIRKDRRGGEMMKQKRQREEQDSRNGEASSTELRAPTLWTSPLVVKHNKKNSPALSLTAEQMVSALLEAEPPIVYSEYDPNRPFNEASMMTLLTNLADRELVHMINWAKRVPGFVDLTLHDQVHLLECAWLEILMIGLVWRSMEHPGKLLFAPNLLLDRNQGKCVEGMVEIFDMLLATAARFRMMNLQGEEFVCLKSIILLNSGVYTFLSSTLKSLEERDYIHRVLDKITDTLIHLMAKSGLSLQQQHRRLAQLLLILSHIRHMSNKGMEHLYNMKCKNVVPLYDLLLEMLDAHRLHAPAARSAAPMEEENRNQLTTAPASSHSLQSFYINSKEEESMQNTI
Estrogen receptor (Homo sapiens), sequence (P03372 whole entry, looked up, the tested form may be a part): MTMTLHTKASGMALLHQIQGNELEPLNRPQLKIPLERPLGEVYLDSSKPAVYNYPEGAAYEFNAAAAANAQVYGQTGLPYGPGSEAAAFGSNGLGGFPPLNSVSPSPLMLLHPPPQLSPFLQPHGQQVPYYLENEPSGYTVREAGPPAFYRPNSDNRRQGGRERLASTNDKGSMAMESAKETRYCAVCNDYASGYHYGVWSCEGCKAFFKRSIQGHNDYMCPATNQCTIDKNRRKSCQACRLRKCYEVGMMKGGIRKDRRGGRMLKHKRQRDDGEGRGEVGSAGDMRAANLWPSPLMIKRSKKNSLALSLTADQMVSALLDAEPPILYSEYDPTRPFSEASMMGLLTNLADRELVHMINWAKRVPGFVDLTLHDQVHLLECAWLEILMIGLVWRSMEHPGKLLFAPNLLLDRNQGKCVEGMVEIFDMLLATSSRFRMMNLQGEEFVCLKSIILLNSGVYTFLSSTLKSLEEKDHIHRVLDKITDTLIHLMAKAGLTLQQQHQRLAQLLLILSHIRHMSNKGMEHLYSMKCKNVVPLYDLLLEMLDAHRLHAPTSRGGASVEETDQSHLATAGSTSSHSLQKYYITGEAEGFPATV
zebrafish Estrogen Receptor (ESR1), esr1 (gene 259252), sequence (P57717 whole entry, looked up, the tested form may be a part): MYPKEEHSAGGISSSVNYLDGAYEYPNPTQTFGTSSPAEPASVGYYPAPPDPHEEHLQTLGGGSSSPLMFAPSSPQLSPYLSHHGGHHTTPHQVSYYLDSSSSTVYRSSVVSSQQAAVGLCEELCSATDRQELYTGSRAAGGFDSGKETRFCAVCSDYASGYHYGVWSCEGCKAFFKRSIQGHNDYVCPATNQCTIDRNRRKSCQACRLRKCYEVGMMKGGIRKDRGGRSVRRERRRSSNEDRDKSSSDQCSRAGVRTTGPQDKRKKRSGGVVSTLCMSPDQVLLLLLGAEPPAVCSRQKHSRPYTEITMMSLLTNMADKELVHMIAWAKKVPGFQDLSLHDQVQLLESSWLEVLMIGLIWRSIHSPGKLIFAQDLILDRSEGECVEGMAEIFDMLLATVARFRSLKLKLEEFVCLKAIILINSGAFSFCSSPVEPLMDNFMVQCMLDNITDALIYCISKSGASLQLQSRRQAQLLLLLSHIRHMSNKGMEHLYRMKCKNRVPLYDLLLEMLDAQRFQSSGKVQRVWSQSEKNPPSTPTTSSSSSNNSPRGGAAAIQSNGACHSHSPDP
Luciferin 4-monooxygenase (Photinus pyralis), sequence (P08659 whole entry, looked up): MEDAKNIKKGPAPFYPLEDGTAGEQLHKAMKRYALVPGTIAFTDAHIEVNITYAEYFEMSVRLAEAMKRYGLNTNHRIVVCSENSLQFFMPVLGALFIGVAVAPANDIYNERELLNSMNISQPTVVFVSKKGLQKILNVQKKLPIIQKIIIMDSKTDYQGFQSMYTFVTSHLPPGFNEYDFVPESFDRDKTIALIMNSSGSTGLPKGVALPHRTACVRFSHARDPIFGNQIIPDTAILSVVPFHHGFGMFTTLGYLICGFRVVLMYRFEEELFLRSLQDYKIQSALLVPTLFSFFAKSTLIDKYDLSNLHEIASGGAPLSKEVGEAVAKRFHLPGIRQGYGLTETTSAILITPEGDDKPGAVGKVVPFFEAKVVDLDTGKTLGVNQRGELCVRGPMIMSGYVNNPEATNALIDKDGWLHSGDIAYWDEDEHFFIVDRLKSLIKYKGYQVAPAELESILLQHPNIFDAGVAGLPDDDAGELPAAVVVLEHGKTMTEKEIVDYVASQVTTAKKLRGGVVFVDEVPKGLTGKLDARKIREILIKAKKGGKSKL

CCSC(=O)N(CC)C1CCCCC1
inactive: [1] | [2] | [3]

N#Cc1ccc(N(CC(N)=O)CC(F)(F)F)cc1C(F)(F)F
inactive: [1] | [2]

Cc1cc(O)ccc1Cl
inactive: [1] | [2] | [3]

C[C@]12CCC(=O)C=C1CC[C@@H]1[C@@H]2CC[C@@]2(C)[C@H]1CC[C@]2(C)O
active: [4] 0.449 nM | [5] 3.8 nM | [6] 0.293 nM | [7] 39.6 nM | [8] 5.69 nM | [9] 17.3 nM | [10] 2.97 nM | [11] 2.72 nM | [12] 1.61 nM | [13] 1.17 nM
inactive: [1] | [2]

CC(C)(c1ccccc1)c1ccc(O)cc1
active: [2] 27000 nM | [7] 1670 nM | [8] 882 nM | [9] 525 nM | [3] 13300 nM | [10] 232 nM | [12] 1980 nM | [13] 300 nM
inactive: [14] | [6] | [11]

CCCCCCCCOC(=O)c1ccccc1C(=O)OCCCCCCCC
inactive: [1] | [2] | [14] | [15] | [3]

NS(=O)(=O)C(F)(F)C(F)(F)C(F)(F)C(F)(F)C(F)(F)C(F)(F)C(F)(F)C(F)(F)F
inactive: [1]
active: [2] 38000 nM | [3] 59400 nM

C[C@]12CCC(=O)C=C1CC[C@@H]1[C@@H]2CC[C@]2(C)C(=O)CC[C@@H]12
inactive: [1] | [14] | [4] | [6] | [7]
active: [2] 67700 nM | [4] 53.5 nM | [7] 1140 nM | [8] 15.4 nM and 14.6 nM | [9] 69 nM and 15.3 nM | [10] 13 nM and 15.4 nM | [11] 17.5 nM and 13.2 nM | [12] 6.69 nM and 4.53 nM | [13] 3.35 nM
